# Measurements taken from ChEMBL document CHEMBL3988442, “University of Dundee, Small-Polar-MMV Screening Library” (2021).
# About 960 (1.5%) of roughly 66,000 compounds showed an effect of 50% or more. This is one part of a sample in which strong results are shown more often than they occur.
# System: Trypanosoma brucei
# Assay: Trypanosoma brucei 72 hour study
# Format: functional, organism-based
# Design: scale not given: in the data most compounds retested in dose-response had high values
smiles,measurement,setting,value
Cl.O=S(=O)(N1CCCC1)N1C[C@@H](c2cccc(F)c2)[C@@H]2NCCCCC[C@H]21,Percent Effect,"30.3 µM, […]",-12.23%
CN(C)[C@@H]1CN(Cc2ccccc2O)C[C@H]1c1cn(C)c2ccccc12.Cl,Percent Effect,"30.3 µM, […]",100%
CNCCNc1nccc(-c2cn(C)nc2C)n1,Percent Effect,"30.3 µM, […]",-7.529%
O=C(O)C(F)(F)F.O=C(O)C(F)(F)F.c1cnc(N2CCC3(CCN(CC4CC4)CC3)CC2)nc1,Percent Effect,"30.3 µM, […]",8.512%
Cc1ccc(CN2C[C@H](NC(=O)c3nccn3C)[C@H]3OCCC[C@H]32)o1,Percent Effect,"30.3 µM, […]",-18.85%
C[C@@H]1CN(CCOc2ccc(Cl)cc2)CC[C@@]1(O)C1CCOCC1,Percent Effect,"30 µM, 30.03 µM",-42.79%
COc1cc(C(=O)N2CCCC(c3cc(C)[nH]n3)C2)cc(OC)c1C (stereo not drawn),Percent Effect,"30.3 µM, […]",-7.766%
CSc1sc(NC(=O)C2CCCN(C(N)=O)C2)nc1C (stereo not drawn),Percent Effect,"30 µM, 30.03 µM",-35.12%
O=C(C[C@@H]1COC[C@H]2CN(C(=O)c3ccccn3)C[C@@H]12)N1CCCC1.O=C(O)C(F)(F)F,Percent Effect,"30 µM, 30.03 µM",-14.99%
CC(C)c1cc(=O)[nH]c(-n2nc(C3CC3)cc2N)n1,Percent Effect,"30 µM, 30.03 µM",99.41%
CC(C)C1CN(S(C)(=O)=O)CCCN1Cc1ccc(F)cc1 (stereo not drawn),Percent Effect,"30 µM, 30.03 µM",-25.6%
CCN(Cc1ccc(C(C)=O)cc1)CC1CCOCC1,Percent Effect,"30 µM, 30.03 µM",98.5%
C1CC(NCC2CC2)CN(Cc2noc(C3CC3)n2)C1 (stereo not drawn),Percent Effect,"30.3 µM, […]",-4.666%
COc1ccc(C)cc1S(=O)(=O)NCC(c1cccn1C)N(C)C (stereo not drawn),Percent Effect,"30 µM, 30.03 µM",-85.17%
COc1ccc(C)cc1NC(=O)Nc1cnc(N2CCOCC2)nc1,Percent Effect,"30 µM, 30.03 µM",-0.7377%
O=C(c1cc(-c2ccn(CC3CC3)n2)n2ccccc12)N1CCCO1,Percent Effect,"30.3 µM, […]",-0.5665%
CCCC(=O)N(CCN1CCOCC1)c1nc2c(OC)ccc(C)c2s1.Cl,Percent Effect,"30.3 µM, […]",13.57%
O=C(Cc1cccnc1)NC1COc2ccccc2C1=O (stereo not drawn),Percent Effect,"30.3 µM, […]",-65.37%
COC1CN(C(=O)CC(C)(C)C)CCC(=O)N(C)c2ccccc21 (stereo not drawn),Percent Effect,"30.3 µM, […]",-11.06%
Cc1ccc(CN2CCN(C3CCCC3)CC2CCO)o1 (stereo not drawn),Percent Effect,"30 µM, 30.03 µM",-4.422%
O=C1NCC2(CCCN(Cc3ccccc3F)C2)Oc2ccccc21 (stereo not drawn),Percent Effect,"30.3 µM, […]",-8.26%
Cc1ccc(C)c(CSc2nnc(C(N)C(C)C)o2)c1.Cl (stereo not drawn),Percent Effect,"30 µM, 30.03 µM",-51.12%
O=C(O)C(F)(F)F.O=C1COC2(CCN(CC3CC3)CC2)CN1c1ccsc1,Percent Effect,"30.3 µM, […]",-336%
Cl.O=C(CCN1CCCC1)Nc1c2c(cc3c1CCC3)CCC2,Percent Effect,"30 µM, 30.03 µM",0.04304%
Cc1cnn(CCNCc2nc(CNC(=O)c3ccccc3)no2)c1,Percent Effect,"30.3 µM, […]",55.13%
Cc1ncsc1C(=O)N1CC[C@@]2(O)CCN(C(=O)N3CCCC3)C[C@H]2C1,Percent Effect,"30.3 µM, […]",-70.48%
CC(C)CCNC(=O)c1csc(NC2CC2)n1,Percent Effect,"30 µM, 30.03 µM",55.59%
Cc1nc(CNC(=O)Nc2ccc3c(ccn3CCN(C)C)c2)no1,Percent Effect,"30.3 µM, […]",-6.711%
CCn1ccnc1C1CCN(Cc2c(F)cccc2F)CC1,Percent Effect,"30 µM, 30.03 µM",86.79%
Cc1ccc(OCc2nnc(SCC3CCCN(C)C3)o2)cc1 (stereo not drawn),Percent Effect,"30.3 µM, […]",-4.572%
COc1cccc(C(=O)N2C[C@H]3CC[C@@H]2CN(Cc2cscn2)C3)c1,Percent Effect,"30 µM, 30.03 µM",-1.998%
c1ccc(N2CCC(c3ccncc3)CC2)cc1,Percent Effect,"30.3 µM, […]",0.5256%
CCNC(=O)c1cnc(Cc2ccc(F)cc2)s1,Percent Effect,"30 µM, 30.03 µM",3.769%
COc1ccc(C[C@H]2CN(Cc3ccoc3)CC[C@@H]2OC)cc1.O=C(O)C(F)(F)F,Percent Effect,"30.3 µM, […]",-8.959%
CN(Cc1ccccn1)C1COC2(CCN(Cc3cccnc3)CC2)C1 (stereo not drawn),Percent Effect,"30 µM, 30.03 µM",-2.463%
COc1cccc(C2CCCN2Cc2nnnn2C2CC2)c1 (stereo not drawn),Percent Effect,"30 µM, 30.03 µM",7.439%
Cl.c1cnc(Nc2cncc(C3CCCN3)n2)cn1 (stereo not drawn),Percent Effect,"30.3 µM, […]",99.3%
O=C(COC[C@@]12CCC[C@@H]1CN(C1CCCC1)C2)N1CCCC1.O=C(O)C(F)(F)F,Percent Effect,"30.3 µM, […]",-80.12%
CSc1ccc(CNC(c2ccccc2F)c2nccn2C)cc1.Cl (stereo not drawn),Percent Effect,10 µM,-81.16%
CN(C)C(=O)Cc1ccccc1NCc1cccc2cccnc12,Percent Effect,"30.3 µM, […]",4.964%
CN(C)C(=O)Cc1ccccc1NCc1cc(C#N)ccc1F,Percent Effect,"30.3 µM, […]",-2.182%
CN(C)C(=O)Cc1ccccc1NCc1cccc(F)c1F,Percent Effect,"30.3 µM, […]",97.11%
CN(C)CCNC(=O)c1sccc1N(C)S(=O)(=O)c1ccc(Cl)cc1,Percent Effect,"30 µM, 30.03 µM",-35.26%
COc1ccc(-c2ccccc2CCN)c(OC)c1OC,Percent Effect,"30 µM, 30.03 µM",106.1%
COc1ccc(-c2cc(CN)ccc2F)c(OC)c1OC,Percent Effect,"30.3 µM, […]",-22.81%
COc1ccc(-c2ccccc2CN)c(OC)c1,Percent Effect,"30 µM, 30.03 µM",-56.26%
CO[C@H]1CCN(Cc2ccoc2)C[C@@H]1Cc1ccccc1.O=C(O)C(F)(F)F,Percent Effect,"30.3 µM, […]",-12.49%
C[C@@H]1C[C@@H]2CCN(C(=O)c3ccncn3)C[C@H]2O1,Percent Effect,"30 µM, 30.03 µM",-27.33%
COc1cc(N2CCC3(CCCN(C(=O)c4cnccn4)C3)C2)ncn1.O=C(O)C(F)(F)F (stereo not drawn),Percent Effect,"30 µM, 30.03 µM",-22.02%
O=C(NCCCO)c1cc(-c2ccc3c(c2)CCO3)n[nH]1,Percent Effect,"30 µM, 30.03 µM",-14.14%
O=C(NCCCN1CCOCC1)c1cc(-c2ccc3c(c2)CCO3)n[nH]1,Percent Effect,"30 µM, 30.03 µM",57.45%
O=C(NCCN1CCOCC1)c1cc(-c2ccc3c(c2)CCO3)n[nH]1,Percent Effect,"30 µM, 30.03 µM",31.8%
O=C(NCc1nnc2n1CCCCC2)N(CC1CCOC1)C1CC1 (stereo not drawn),Percent Effect,"30 µM, 30.03 µM",-56.14%
CNc1cc2c(nn1)CCN(C(=O)c1cccc3c1OCCO3)C2,Percent Effect,10 µM,-31.25%
COc1cccc(CN2CCC(CO)(Cc3ccc(Cl)cc3)CC2)c1O,Percent Effect,"30.3 µM, […]",102.9%
COc1ccc(CN2CCC(CO)(Cc3ccc(Cl)cc3)CC2)c(O)c1,Percent Effect,"30.3 µM, […]",-63.01%
OCC1(Cc2ccc(Cl)cc2)CCN(Cc2ccccc2O)CC1,Percent Effect,"30.3 µM, […]",-146.1%
CC(C)CNC(=O)[C@H]1C[C@@H]2CN(C(=O)Nc3ccc(F)cc3)C[C@H]1O2,Percent Effect,"30 µM, 30.03 µM",-34.27%
O=S(=O)(c1ccccc1)N1CCC2(CCCN2Cc2ccc(Cl)cc2)C1 (stereo not drawn),Percent Effect,"30.3 µM, […]",61.41%
O=S(=O)(c1ccccc1)N1CCC2(CCCN2Cc2ccccc2Cl)C1 (stereo not drawn),Percent Effect,"30.3 µM, […]",33.63%
O=C(O)C(F)(F)F.O=C(O)C(F)(F)F.O=S(=O)(c1ccccc1)N1CCC2(CCCN2Cc2cccnc2)C1 (stereo not drawn),Percent Effect,"30.3 µM, […]",-446.5%
CCS(=O)(=O)N1CCCC2(CCCN2Cc2cccc(F)c2)C1.O=C(O)C(F)(F)F (stereo not drawn),Percent Effect,"30 µM, 30.03 µM",-82.26%
O=S(=O)(c1ccccc1)N1CCC2(CCCN2Cc2cccc(F)c2)C1 (stereo not drawn),Percent Effect,"30.3 µM, […]",56.8%
O=C(O)C(F)(F)F.O=S(=O)(c1ccccc1)N1CCC2(CCCN2Cc2cccc(Cl)c2)C1 (stereo not drawn),Percent Effect,"30 µM, 30.03 µM",-34.57%
O=C(C1CC1)N1CCC2(CCN2Cc2ccc(F)cc2)C1.O=C(O)C(F)(F)F (stereo not drawn),Percent Effect,"30.3 µM, […]",-12.66%
Cc1cccnc1CN1CC[C@H](Oc2cccc(F)c2)[C@@](C)(O)C1,Percent Effect,"30.3 µM, […]",-17.61%
O=C1CC(NS(=O)(=O)c2ccc(Br)cc2)CN1 (stereo not drawn),Percent Effect,"30 µM, 30.03 µM",-19.04%
CN(C(=O)CSc1ccccn1)C1CCCN(CCc2ccccc2)C1 (stereo not drawn),Percent Effect,"30 µM, 30.03 µM",106.3%
CC(C)C(=O)NCC(=O)N(C)C1CCCN(CCc2ccccc2)C1 (stereo not drawn),Percent Effect,"30.3 µM, […]",1.246%
CN(C(=O)CCc1ccncc1)C1CCCN(CCc2ccccc2)C1 (stereo not drawn),Percent Effect,"30 µM, 30.03 µM",2.42%
Cn1cc(C(=O)NC(Cn2cccn2)C(C)(C)C)cn1 (stereo not drawn),Percent Effect,"30.3 µM, […]",-4.857%
CC(C)(C)C(Cn1cccn1)NC(=O)c1ccco1 (stereo not drawn),Percent Effect,"30.3 µM, […]",101.2%
CCn1nccc1C(=O)NC(Cn1cccn1)C(C)(C)C (stereo not drawn),Percent Effect,"30.3 µM, […]",-6.087%
CC(CNC(=O)CCCn1cncn1)N1CCc2ccccc2C1 (stereo not drawn),Percent Effect,"30 µM, 30.03 µM",-32.01%
CCOC(=O)c1sc(NC(=O)CN(C)S(C)(=O)=O)c(C#N)c1C,Percent Effect,"30 µM, 30.03 µM",-8.874%
Cc1sc(NC(=O)CN(C)S(C)(=O)=O)c(C#N)c1C,Percent Effect,"30 µM, 30.03 µM",51.13%
CCCC(=O)Nc1sc(C(=O)OCC)c(C)c1C#N,Percent Effect,"30 µM, 30.03 µM",19.97%
Cl.O=C(Nc1nc2c(s1)CNCC2)NC1CCCC1,Percent Effect,"30 µM, 30.03 µM",-50.11%
Cl.NC(C(=O)N1CCSc2ccccc2C1)c1ccccc1 (stereo not drawn),Percent Effect,"30 µM, 30.03 µM",1.138%
Cc1nn2c(-c3snnc3C)nnc2s1,Percent Effect,"30 µM, 30.03 µM",-55.36%
COCCC(=O)N1CC2(CCN(Cc3cccc(Cl)c3)CC2)C1.O=C(O)C(F)(F)F,Percent Effect,"30 µM, 30.03 µM",-25.19%
Cc1nnc(N2CC[C@H]3C[C@@H](C(=O)N4CCCC4)O[C@H]3C2)s1.O=C(O)C(F)(F)F,Percent Effect,"30.3 µM, […]",-391.5%
O=C(Nc1cccc(F)c1)C1CCCN1c1nccs1 (stereo not drawn),Percent Effect,"30.3 µM, […]",1.599%
O=C1NCc2ccc(NC(=O)C3CCCN3c3nccs3)cc21 (stereo not drawn),Percent Effect,"30 µM, 30.03 µM",23.55%
O=C(Nc1ccc(OC2CCCC2)cc1)C1CCCN1c1nccs1 (stereo not drawn),Percent Effect,"30.3 µM, […]",83.44%
O=C(N1CCOCC1)[C@@]12CCO[C@@H]1CCN(CC1CCCC1)C2.O=C(O)C(F)(F)F,Percent Effect,"30 µM, 30.03 µM",-11.27%
Cc1ccccc1CS(=O)(=O)CC(=O)N(C)Cc1cccc(F)c1,Percent Effect,"30.3 µM, […]",-71.65%
CN(Cc1cccc(F)c1)C(=O)CS(=O)(=O)Cc1c(Cl)cccc1Cl,Percent Effect,"30.3 µM, […]",83.04%
CN(Cc1cccc(F)c1)C(=O)CS(=O)(=O)Cc1ccc(Cl)c(Cl)c1,Percent Effect,"30.3 µM, […]",45.42%
CCOc1nnc(CN(C)CC2CCCN2c2cccnn2)s1 (stereo not drawn),Percent Effect,"30 µM, 30.03 µM",2.197%
O=C(O)C(F)(F)F.O=C(O)C(F)(F)F.O=C(c1cnc2n1CCN(Cc1ccccc1)C2)N1CCCC1,Percent Effect,"30.3 µM, […]",-305.8%
NCC1CCN(C2CCN(c3ccc(-c4ccco4)cc3)CC2)C1 (stereo not drawn),Percent Effect,"30.3 µM, […]",100.4%
NC1CCN(C2CCN(c3ccc(-c4ccco4)cc3)CC2)CC1,Percent Effect,"30.3 µM, […]",-49.5%
COc1ccc(N2CCC(N3CCOC(C(F)(F)F)C3)CC2)cc1 (stereo not drawn),Percent Effect,"30 µM, 30.03 µM",-19.82%
CCc1cccc(N2CCC(NC(=O)c3ccco3)CC2)c1,Percent Effect,10 µM,-6.636%
same,Percent Effect,"30.3 µM, […]",-4.063%
O=C(O)c1ccccc1C1CCN(C2CCN(c3ccccc3)CC2)C1 (stereo not drawn),Percent Effect,"30.3 µM, […]",-16.4%
CNC1CCN(C2CCN(c3ccc(-c4ccco4)cc3)CC2)CC1,Percent Effect,"30.3 µM, […]",100.1%
